Results filed as inconclusive are left out. Calls of active or inactive are those of the source. Rule as the data show it, unless noted: active = inhibition above about 30%; inactive = the rest.
Assays:
[1] = reducers of endogenous Her2 protein level, primary screen, SKBR3 breast tumor cells, AlphaScreen, ATP viability (AID 461;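 active = Her2 level under about 52% in both replicate screens, with viability over 70% of control, limit read from the data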;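 as to Her2 level: lower value means less Her2 protein in the cells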;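 as to viability: percent of carrier control wells set as 100% viability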); conditions: 18-24 h, measured here: SKBR3 viability, ATP luminescence, at 10 µM
[2] = molecular target: Receptor tyrosine-protein kinase erbB-2 (Homo sapiens) (UniProt P04626); assay: as above; conditions: 18-24 h, at 10 µM, stronger effect = lower value
Chain of Receptor tyrosine-protein kinase erbB-2 (Homo sapiens) (P04626 whole entry, looked up): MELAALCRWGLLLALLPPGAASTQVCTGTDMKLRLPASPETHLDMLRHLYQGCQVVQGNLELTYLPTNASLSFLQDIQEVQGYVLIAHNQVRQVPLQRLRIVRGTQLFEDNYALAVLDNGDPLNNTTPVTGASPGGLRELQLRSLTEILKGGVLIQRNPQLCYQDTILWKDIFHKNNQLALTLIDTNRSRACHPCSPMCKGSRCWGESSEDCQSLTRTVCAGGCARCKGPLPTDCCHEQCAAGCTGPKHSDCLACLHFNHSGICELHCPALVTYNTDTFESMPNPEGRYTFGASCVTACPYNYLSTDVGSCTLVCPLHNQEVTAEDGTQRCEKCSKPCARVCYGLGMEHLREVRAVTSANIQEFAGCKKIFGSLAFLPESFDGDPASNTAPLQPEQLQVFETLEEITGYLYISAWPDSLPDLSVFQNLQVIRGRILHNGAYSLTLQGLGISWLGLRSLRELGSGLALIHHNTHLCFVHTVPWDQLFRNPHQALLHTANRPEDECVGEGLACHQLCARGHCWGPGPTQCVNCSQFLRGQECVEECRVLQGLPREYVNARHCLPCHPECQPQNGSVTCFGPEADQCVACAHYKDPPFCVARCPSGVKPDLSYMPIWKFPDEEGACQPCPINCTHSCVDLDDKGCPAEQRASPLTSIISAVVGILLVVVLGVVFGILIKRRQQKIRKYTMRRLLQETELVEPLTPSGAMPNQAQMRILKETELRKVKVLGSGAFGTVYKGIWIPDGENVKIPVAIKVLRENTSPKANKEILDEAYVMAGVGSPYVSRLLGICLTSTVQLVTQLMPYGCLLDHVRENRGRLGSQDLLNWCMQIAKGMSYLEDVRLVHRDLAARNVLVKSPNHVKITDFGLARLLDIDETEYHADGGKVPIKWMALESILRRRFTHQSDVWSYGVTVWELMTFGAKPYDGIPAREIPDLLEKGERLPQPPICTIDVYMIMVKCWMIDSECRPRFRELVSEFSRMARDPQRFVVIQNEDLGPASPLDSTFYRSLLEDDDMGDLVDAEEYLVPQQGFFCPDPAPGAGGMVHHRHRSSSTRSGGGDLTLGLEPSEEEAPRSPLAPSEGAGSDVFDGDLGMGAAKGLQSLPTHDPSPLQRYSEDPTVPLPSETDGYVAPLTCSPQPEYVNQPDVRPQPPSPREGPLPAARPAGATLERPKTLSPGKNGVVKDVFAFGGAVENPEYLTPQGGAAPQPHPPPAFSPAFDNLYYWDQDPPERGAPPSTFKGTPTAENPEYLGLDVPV

[3] = SK-BR-3 cell growth inhibitors, pilot screen, 24 h, human (AID 572;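 active = viability at or below 10% of carrier control in both of two separate runs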;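 also: compound exposure lasted between 18 and 24 h rather than exactly 24 h; 100% = carrier-treated control wells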); conditions: SK-BR-3 viability, CellTiter-Glo luminescence, at 10 µM, stronger effect = lower value
[4] = HUVEC growth inhibition – cell-based, human, primary screen (AID 575;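 active = viability at or below 30% in both replicate assays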;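 also: 100% = median of untreated cell wells with 0.1% DMSO on each plate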); conditions: HUVEC proliferation, CellTiter-Glo luminescence, 72 h; at 10 µM; stronger effect = lower value
[5] = growth inhibitors of H69AR lung tumor, primary screen, human, duplicate replicates (AID 580;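 active = viability at or under a set limit in both replicates, limit being median viability minus 3 SD, cut at about 48% in these data, passing the limit was not always enough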;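 also: 100% = mean luminescence of untreated wells and 0% = no signal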); conditions: H69AR lung tumor cells viability, ATP luminescence, 72 h; at 10 µM; stronger effect = lower value
[6] = reversal of MRP1-mediated doxorubicin resistance, pilot screen, H69AR cells, doxorubicin co-treatment (AID 601;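 active = viability loss from added drug above about 55%, and viability with drug at most 40%, in both replicates, limit read from the data, passing the limit was not always enough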); conditions: CellTiter-Glo, 72 h, at 10 µM; for differential viability (reversal): stronger effect = higher value
[7] = 384-well plate pilot, post-Golgi transport modulator project, inhibition of yeast transport mutant growth (AID 636; in the data active = inhibition above about 31%); conditions: absorbance 615 nm, about 18 h, stronger effect = higher value
[8] = growth suppression of yeast trafficking mutant, preliminary HTS, modulators of trafficking downstream of Golgi apparatus project, 1536-format plate, OD 615 nm (AID 637); conditions: yeast transport mutant growth, absorbance 615 nm, 18 h; stronger effect = higher value
[9] = OD615 S. cerevisiae growth inhibition, permissive medium, pilot counter-assay, permissive growth control for S. cerevisiae lifespan shortening project (AID 705;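 active = growth inhibition above 25% in both replicates, a cutoff set 3 SD above the mean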); conditions: OD615, 24 h, at 10 µM, stronger effect = higher value
[10] = Restrictive medium S. cerevisiae growth inhibition, OD615, pilot screen of yeast lifespan reduction project, restrictive growth control (AID 706;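 active = growth inhibition above a set limit, 3 SD over mean compound inhibition, in both replicates, cut at about 43% in these data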;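 also: modified DeaD lifespan yeast strain shifted to restrictive glucose medium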); conditions: OD615, 48 h, at 10 µM, stronger effect = higher value
[11] = viability gain of MRP-1-high H69AR cells under doxorubicin, pilot screen, MRP-1 activator project, CellTiter-Glo, duplicate (AID 807;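 active = viability increase at or above a cutoff of the median across tested compounds plus 3 SD, cut at about 8.5% in these data, passing the limit was not always enough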;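 also: compound pretreatment 18-22 h then 72 h combined with doxorubicin; 0% = doxorubicin alone and 100% = vehicle without doxorubicin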); conditions: H69AR viability with doxorubicin, CellTiter-Glo luminescence; at 10 µM; stronger effect = higher value
[12] = growth suppression of beta-catenin knockout HCT116, pilot screen, human colon tumor cells (AID 823;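 active = cell viability at or below a set limit in both duplicate runs, the limit being the all-compound median minus 4 SD, cut at about 23% in these data, passing the limit was not always enough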;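 also: 0% = wells killed by 20 µM Hyamine and 100% = untreated DMSO cell wells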); conditions: CellTiter-Glo, 60 h, at 10 µM, stronger effect = lower value
[13] = growth suppression of PTEN-deleted HCT116, pilot screen, cell-based, HCT116 clonal line, CellTiter-Glo (AID 824;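 active = viability at or below 27.92% in each of two runs, the all-compound median minus 4 SD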;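 also: 0% = 20 µM Hyamine control and 100% = vehicle cell control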); conditions: 60 h, at 10 µM, stronger effect = lower value
[14] = inhibitors of the yeast RAM network, pilot screen, dse1pr::URA3 reporter, 5-FOA selection (AID 869;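 active = inhibition over a set limit, the all-compound mean plus 3 SD, in both replicate runs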;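 also: 0% = DMSO wells with no growth and 100% = 10 µM 1-NA-PP1 with full growth; RAM network block rescues cells from 5-FOA so hits raise OD615 growth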); conditions: S. cerevisiae dse1pr::URA3 5-FOA growth, OD615, 2 d; at 10 µM; stronger effect = higher value; strain carries analog-sensitive mutant Cbk1 kinase
[15] = RAM signaling pathway blockade in yeast – S. cerevisiae, Pdr1DBD-CYC8 efflux-inhibited sensitized strain, primary screen (AID 1298;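 active = RAM network inhibition above 8.4% in each of two replicates, 3 SD over the compound average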;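 also: 0% = DMSO untreated cells without growth and 100% = 10 µM 1-NA-PP1 full growth; higher means more yeast growth rescued from 5-FOA killing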); conditions: S. cerevisiae cbk1-as DSE1-URA3 strain, 5-FOA growth OD615, 2 d; at 50 µM; stronger effect = higher value
[16] = H69AR cells + 2 uM doxorubicin, measured here: viability with 2 uM doxorubicin, stronger effect = lower value
[17] = H69AR cells, compound alone cytotoxicity

| SMILES | viability [1] | Her2 level [2] | viability [3] | viability [4] | viability [5] | differential viability (reversal) ([6]; H69AR cells + 2 uM doxorubicin) | viability [6, 16] | viability [6, 17] | inhibition [7] | inhibition [8] | growth inhibition [9] | growth inhibition [10] | viability increase [11] | viability [12] | viability [13] | inhibition [14] | RAM network inhibition [15] |
| --- | --- | --- | --- | --- | --- | --- | --- | --- | --- | --- | --- | --- | --- | --- | --- | --- | --- |
| CCSC1=C(C#N)C(c2ccccc2OC)CC(=O)N1 (stereo not drawn) | 92% | 97.5% (inactive) | 92% (inactive) | 86.3% (inactive) | 99.8% (inactive) | 6.97% (inactive) | 92.8% | 99.8% | -1.73% (inactive) | -2.33% (inactive) | -3.36% (inactive) | 0.71% (inactive) | 0.28% (inactive) | 94.1% (inactive) | 91.6% (inactive) | 1.78% (inactive) | 1.8% (inactive) |
| Cc1ccccc1-n1c(Cn2c(=O)sc3ccccc32)nnc1SCC(=O)N1CCCC1 | 109% | 90.5% (inactive) | 109% (inactive) | 98% (inactive) | 93.7% (inactive) | 12.6% (inactive) | 81.1% | 93.7% | -4% (inactive) | 6.89% (inactive) | -2.21% (inactive) | 6.39% (inactive) | -0.45% (inactive) | 98.6% (inactive) | 104% (inactive) | -0.765% (inactive) | 8.27% (inactive) |
| COc1cc(NC(=O)CN(c2cc(C)cc(C)c2)S(=O)(=O)c2c(C)noc2C)cc(OC)c1 | 88.5% | 108% (inactive) | 88.5% (inactive) | 80.8% (inactive) | 83.8% (inactive) | -0.43% (inactive) | 84.3% | 83.8% | 0.9% (inactive) | -5% (inactive) | -14.8% (inactive) | -18.5% (inactive) | -4.92% (inactive) | 92.3% (inactive) | 87.5% (inactive) | 2.82% (inactive) | 4.61% (inactive) |
| COc1ccc2[nH]c(C)c(CCN3C(=O)OC(C)(C)C3(C)O)c2c1 (stereo not drawn) | 100% | 108% (inactive) | 100% (inactive) | 102% (inactive) | 81.5% (inactive) | -10.4% (inactive) | 91.9% | 81.5% | -5.73% (inactive) | -6.67% (inactive) | 4.92% (inactive) | -5.26% (inactive) | -1.56% (inactive) | 107% (inactive) | 96.4% (inactive) | 1.92% (inactive) | 2.87% (inactive) |
| Cc1ccc(-n2ncc3c(=O)[nH]c(SC(C)C)nc32)cc1 | 93% | 104% (inactive) | 93% (inactive) | 84.9% (inactive) | 80.1% (inactive) | 11.3% (inactive) | 68.7% | 80.1% | -4.4% (inactive) | -6% (inactive) | -3.77% (inactive) | -5.77% (inactive) | -3.9% (inactive) | 98.4% (inactive) | 87.4% (inactive) | 3.35% (inactive) | 4.11% (inactive) |
| Cc1n[nH]c(C)c1N1C(=O)c2cccc3cc(Br)cc(c23)C1=O | 74.5% | 79% (inactive) | 74.5% (inactive) | 85.5% (inactive) | 81.1% (inactive) | -1.29% (inactive) | 82.4% | 81.1% | 0.26% (inactive) | -4% (inactive) | -11.5% (inactive) | -11.6% (inactive) | -2.41% (inactive) | 107% (inactive) | 101% (inactive) | 3.01% (inactive) | 4.68% (inactive) |
| O=C(c1cnc2n(c1=O)CCS2)N(C1CCCCC1)C1CCCCC1 | 87% | 84% (inactive) | 87% (inactive) | 106% (inactive) | 102% (inactive) | 5.03% (inactive) | 97.4% | 102% | -4.53% (inactive) | -1% (inactive) | 2.67% (inactive) | -18.9% (inactive) | -2.34% (inactive) | 101% (inactive) | 92.3% (inactive) | 1.71% (inactive) | 2.61% (inactive) |
| COc1ccc(N2CCN(Cc3nc4c(c(=O)n(C)c(=O)n4C)n3Cc3ccccc3C)CC2)cc1 | 92.5% | 81% (inactive) | 92.5% (inactive) | 94.5% (inactive) | 80% (inactive) | 25.1% (inactive) | 54.9% | 80% | -2.4% (inactive) | -2% (inactive) | -12.5% (inactive) | -24.9% (inactive) | -4.52% (inactive) | 90.7% (inactive) | 77.6% (inactive) | 1.29% (inactive) | -0.26% (inactive) |
| O=C(Nc1cccc2ccccc12)c1ccc(Br)o1 | 120% | 88.5% (inactive) | 120% (inactive) | 87.1% (inactive) | 84% (inactive) | -1.12% (inactive) | 85.1% | 84% | -3.25% (inactive) | -0.17% (inactive) | -10% (inactive) | 1.96% (inactive) | -1.67% (inactive) | 94.3% (inactive) | 90.8% (inactive) | 0.995% (inactive) | 3.58% (inactive) |

Reference: PubChem BioAssay
